Laboratory results: PubChem BioAssay (EPA / NIEHS)
Active and inactive are the calls of the source. Rule for the calls: active = hit-call score of the fitted dose curve at least 0.9, where 1 is the maximum; inactive = score below 0.9.

read-out: Vascular cell adhesion molecule 1 (VCAM1), VCAM1 (gene 7412); experiment: BSK_hDFCGF_VCAM1: BioMAP Diversity Plus: hDFCGF Assay for Vascular cell adhesion molecule 1 (VCAM1) Biomarker Activity (AID 2283065); settings: primary human foreskin fibroblasts; actives raise or lower the signal
Protocol: BSK_hDFCGF is a cell-based, multiplexed-readout assay that uses foreskin fibroblast, a human skin primary cell, with measurements taken at 24 hours after chemical dosing in a 96-well plate.BSK_hDFCGF_VCAM1 is an assay component measured in the BSK_hDFCGF assay. It measures VCAM-1 antibody related to regulation of gene expression using ELISA technology.Data from the assay component BSK_hDFCGF_VCAM1 was analyzed into 1 assay endpoint. This assay endpoint, BSK_hDFCGF_VCAM1, was analyzed with bidirectional fitting relative to DMSO as the negative control and baseline of activity. Using a type of binding reporter, gain or loss-of-signal activity can be used to understand changes in the signaling as they relate to the gene VCAM1. Furthermore, this assay endpoint can be referred to as a primary readout, because this assay has produced multiple assay endpoints where this one serves a signaling function. To generalize the intended target to other relatable targets, this assay endpoint is annotated to the cell adhesion molecules intended target family, where the subfamily is Immunoglobulin CAM.
The levels of cell surface (or secreted, indicated by the prefix "s") biomarker endpoints were measured by ELISA. Overt cytotoxicity to cells in confluent adherent cultures (all systems other than the BT system) was assessed by measuring total protein levels using sulforhodamine B (SRB) staining in parallel cultures at the time of biomarker measurements, indicated as SRB endpoints. For proliferation assays for adherent cell types, individual cell types are cultured at sub-confluence and relative cell numbers quantified by SRB staining at time points optimized for each system (48 h: 3C and CASM3C systems; 72 h: BT and HDF3CGF systems; 96 h: SAg system). SRB was performed by staining cells with 0.1% SRB after fixation with 10% TCA and reading wells at 560 nm.Viability and proliferation of PBMC (T cells) was quantified by Alamar Blue reduction for the SAg and BT systems. For PBMC viability (referred to as PBMC Cytotoxicity within the assay endpoint names), cells were plated (75,000/well in a 96-well plate) and then chemical samples added for 1 h before addition of activators, SEB and TSST-1 (20 ng/mL final concentration each). Cells were incubated for 90 h. Then, Alamar Blue (20 uL/well) (Invitrogen, Cat DAL1100) was added for 6 h, and the plates were read with a fluorescence microplate reader at 546/580 nm (excitation/emission). For PBMC proliferation, cells were plated and activated as above but incubated for only 16 h prior to addition of Alamar Blue. Plates were read after 6 h.

Row | SMILES | outcome | AC50
1 | c1cc(-c2ccncc2)ccn1 | inactive | 
2 | CNCc1cc(F)ccc1Oc1ccc(Cl)c(Cl)c1 | inactive | 
3 | CCCCN(CCCC)CCCC | inactive | 
4 | COc1cc(S(=O)(=O)O)c(C)cc1N=Nc1c(O)ccc2cc(S(=O)(=O)O)ccc12 | inactive | 
5 | CCCCCC(=O)O | inactive | 
6 | CC1(C)CC(N=C=O)CC(C)(CN=C=O)C1 (stereo not given) | inactive | 
7 | C=CCOC(=O)c1ccccc1C(=O)OCC=C | inactive | 
8 | OC[C@@H](O)[C@@H](O)[C@H](O)[C@H](O)CO | inactive | 
9 | CCCCCCOCCO | inactive | 
10 | NCCO | inactive | 
11 | Oc1ccc2c(c1)OC[C@@H](N1CCC(O)(c3ccc(F)cc3)CC1)[C@H]2O | inactive | 
12 | CCCCCCCCCCCC(=O)OC | inactive | 
13 | Nc1nc(N)c2nc(CNc3ccc(C(=O)N[C@@H](CCC(=O)O)C(=O)O)cc3)cnc2n1 | inactive | 
14 | O=C(OCCCCCOC(=O)c1ccccc1)c1ccccc1 | inactive | 
15 | O=[N+]([O-])C(CO)(CO)CO | inactive | 
16 | CCCCOC(=O)CCCCCCCCC(=O)OCCCC | inactive | 
17 | Cc1ccc(C)c(O)c1C | inactive | 
18 | CCCCCCCCCCC | inactive | 
19 | CC(C)c1ccc(C(=O)N=C(N)N)cc1S(C)(=O)=O | inactive | 
20 | Cc1c(C(=O)O)c(O)cc2c1C(=O)c1c(O)c([C@@H]3O[C@H](CO)[C@@H](O)[C@H](O)[C@H]3O)c(O)c(O)c1C2=O | inactive | 

Row | SMILES | outcome | AC50
21 | CCc1c(C(=O)NN2CCCCC2)nn(-c2ccc(Cl)cc2Cl)c1-c1ccc(Br)cc1 |  | 3.82 µM (active)
22 | O=C(N[C@@H](Cc1ccccc1)[C@@H](O)C(=O)N1C[C@@H](O)[C@@H](O)C1)c1cc2cc(Cl)ccc2[nH]1 | inactive | 
23 | CCCCCCCCCCO | inactive | 
24 | CC(=O)Oc1ccccc1C(=O)O | inactive | 
25 | C[Si]1(C)O[Si](C)(C)O[Si](C)(C)O[Si](C)(C)O1 | inactive | 
26 | CC1(C)NC(=O)NC1=O | inactive | 
27 | Oc1ccc2ccccc2c1N=Nc1ccccc1 | inactive | 
28 | CNC(=O)[C@H]1O[C@@H](n2cnc3c(NCc4cc(Cl)ccc4OCc4cc(C)no4)ncnc32)[C@H](O)[C@@H]1N | inactive | 
29 | C[C@]12C=CC(=O)C=C1CC[C@@H]1[C@@H]2C(=O)C[C@@]2(C)[C@H]1CC[C@]2(O)C(=O)CO | inactive | 
30 | Cc1ccc(Cl)cc1 | inactive | 
31 | Cc1cccc([N+](=O)[O-])c1C | inactive | 
32 | Cc1ccc(C(C)C)c(O)c1 | inactive | 
33 | Cc1cccc(Nc2cc(Cl)nc(SCC(=O)O)n2)c1C | inactive | 
34 | CC=Cc1ccc(O)c(OC)c1 | inactive | 
35 | CC1=C(/C=C/C(C)=C/C=C/C(C)=C/CO)C(C)(C)CCC1 |  | 20.9 µM (active)
36 | NS(=O)(=O)c1cc2c(cc1Cl)NCNS2(=O)=O | inactive | 
37 | CCNc1cccc(C)c1 | inactive | 
38 | COc1cc(C=O)ccc1O | inactive | 
39 | COc1ccc2c(c1)c(CC(=O)O)c(C)n2C(=O)c1ccc(Cl)cc1 | inactive | 
40 | O=c1c(O)c(-c2ccc(O)c(O)c2)oc2cc(O)cc(O)c12 | inactive | 
